Tb PFK block: inhibitors of T. brucei phosphofructokinase; hit rate 0.17% among 330,000; O15648; T. brucei PFK, ADP-Glo luminescence; Potency, µM (highest dose often 57.5 µM), for the others: top-dose activity, negative = inhibition, most hits filed as inhibitors;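 further: potency means the concentration at half of the fitted maximal effect; 0% = uninhibited 1x PFK enzyme wells and -100% = no-enzyme wells; nearly all actives have a fitted effect of over 60% in size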
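Luminescent ADP detection (ADP-Glo, two-step: ATP depletion then ADP-to-ATP conversion for luciferase) reported PFK activity after 45 min room-temperature reaction of 1.25 nM enzyme with 0.5 mM F6P and 0.1 mM ATP at pH 8.0.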
Pin1 inh: blocks the human prolyl isomerase Pin1 | hit rate 0.009% among 390,000 | Potency, µM (series often up to 115 µM), inactives show at the top dose activity, negative = inhibition, usual class: inhibitors | Pin1 FP peptide displacement, HiFluor488, 10 min; active means well fitted inhibition curve with a large enough effect in the polarisation, with a control signal flat, not every such curve was filed as active; inconclusive means small, poorly fitted or top-dose-only effect, or effect the other way, or a change in a side signal; inactive means no such curve, though single readings can be large or run the other way; the % refers to the polarisation; further: potency means the concentration at half of the fitted maximal effect
Target sequence (Q13526 whole entry, looked up): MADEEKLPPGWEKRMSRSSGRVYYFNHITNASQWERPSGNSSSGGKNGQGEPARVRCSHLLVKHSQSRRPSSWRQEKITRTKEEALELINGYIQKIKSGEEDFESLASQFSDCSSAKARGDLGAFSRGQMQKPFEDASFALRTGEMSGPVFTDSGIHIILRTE
PI4K2A inh: blocks human PI4K2A kinase activity; Q9BTU6; purified PI4K2A, ADP-Glo luminescence, 1 h; active compounds read low; activity change, negative = inhibition, % at 76.9 µM; hit rate 0.13% among 420,000; AID 1346378; in the data active means activity change below about -50%; inconclusive means mostly about -30% to -49%;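 further: -100% = wells without enzyme as full effect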
Target sequence (Q9BTU6 whole entry, looked up): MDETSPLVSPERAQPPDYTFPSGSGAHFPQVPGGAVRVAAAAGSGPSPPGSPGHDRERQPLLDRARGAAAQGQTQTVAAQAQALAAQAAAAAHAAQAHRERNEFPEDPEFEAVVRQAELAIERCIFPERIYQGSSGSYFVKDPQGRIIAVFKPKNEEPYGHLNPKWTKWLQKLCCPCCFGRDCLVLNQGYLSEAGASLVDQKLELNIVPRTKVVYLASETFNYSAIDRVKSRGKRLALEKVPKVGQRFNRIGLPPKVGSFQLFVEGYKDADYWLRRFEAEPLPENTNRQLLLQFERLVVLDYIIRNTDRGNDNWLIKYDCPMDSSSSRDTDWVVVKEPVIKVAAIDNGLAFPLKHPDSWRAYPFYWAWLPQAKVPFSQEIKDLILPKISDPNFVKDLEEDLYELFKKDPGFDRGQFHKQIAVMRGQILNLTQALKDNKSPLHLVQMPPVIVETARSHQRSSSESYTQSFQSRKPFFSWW
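PI4K2A activity was measured by ADP-Glo luminescence: enzyme (4 ug/mL stock) and phosphatidylinositol (1.2 mM stock) in Tris pH 7.5/MgCl2/EGTA/Triton X-100 buffer were reacted with ATP (300 microM stock) for one hour at ambient temperature.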
PI5P4K alpha inh: blocks human PI5P4K alpha kinase activity; P48426; PI5P4Kalpha enzyme, ADP-Glo luminescence, 60 min; active compounds read low; max response, %; hit rate 1.2% among 330,000; active means max response of -50% or lower; inconclusive means between -30% and -50%; inactive means -30% or higher; further: value at the top dose of about 77 µM
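Single end-point luminescence (ADP-Glo) quantified ADP from PI5P4Kalpha turnover; ATP 5 microM final, 1 h at RT, 0.1% CHAPS and 0.28 mM EGTA in HEPES pH 7.4.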
PGK inhibitor: blocks T. brucei phosphoglycerate kinase; PGK/GAPDH coupled, Kinase-Glo luminescence, 60 min; AID 602233; hit rate 0.043% among 380,000; Potency, µM (top dose mostly 57.5 µM), for the others: top-dose activity change, negative = inhibition, hits mostly inhibitors; P07378; further: potency means the concentration at half of the fitted maximal effect; nearly all actives have a fitted effect of over 60% in size
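Recombinant glycosomal PGK reaction used 1,3-bisphosphoglycerate generated in-well by GAPDH (100nM final) in 100mM TEA pH 7.6, 5mM MgCl2, 0.01% Tween-20. After 60 minutes at room temperature, ATP was read by Kinase-Glo Plus luminescence end-point.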
* = called active by the depositor; i = inactive; ? = inconclusive; nt = not tested or not shown. The sample as a whole holds a higher share of hits than the screen did. Unless noted, the call rests on the fitted dose curve; in most records, active means well fitted curve in the direction sought with a large enough effect; inconclusive means small, poorly fitted or top-dose-only effect, or another doubt; inactive means no such curve, though single readings can be large; an effect the other way counts as inactive or inconclusive. Unless noted, on the % scale 0 is the no-effect control and ±100 the full control effect.

SMILES	Tb PFK block	Pin1 inh	PI4K2A inh	PI5P4K alpha inh	PGK inhibitor
COc1cc(OC)c2c(O)c3c(c(-c4c5c(c(O)c6c(OC)cc(OC)cc46)CO[C@@H](C)[C@H]5O)c2c1)[C@H](O)[C@H](C)OC3	-15%	?	?	-90*	-16%
Oc1ccc(-c2csc(Nc3cccc4ccccc34)n2)cc1O	-13%	3%	-5	-55*	-4%
O=C1ON=C(c2ccccc2)/C1=C/c1ccc(O)c(O)c1	-6%	-3%	-4	-59*	-3%
CCOC(=O)C1CCN(c2nc(N)c3c(N)nc(SCC(=O)O)cc3c2C#N)CC1	-14%	?	?	-88*	?
Cn1nnc(NC(=S)NC(=O)/C=C/c2ccco2)n1	-1%	nt	-8	-71*	-6%
CCC(=O)NC(c1cc(Cl)c2cccnc2c1O)c1cccn1C (stereo not given)	nt	-5%	nt	nt	nt
O=C(NNc1nc(=O)c2cccnc2s1)c1ccccc1O	0%	?	13	-68*	-2%
O=C1/C(=C/c2cccs2)SC(=S)N1NS(=O)(=O)c1ccccc1	8%	-1%	4	-73*	6%
Cc1ccc2[nH]c3ccccc3c(=O)c2c1	-6%	?	9	5	-8%
O=C1NC(=S)S/C1=C\c1ccc2ccccc2c1	1%	12%	1	-62*	4%
O=C(/C=C/c1ccco1)NC(=S)Nc1cccc(C(=O)O)c1	4%	?	-12	-74*	?
O=S(=O)(c1ccc(N=C2NN=C(c3cc(F)ccc3F)CS2)cc1)N1CCOCC1	?	19%	-8	-51*	-8%
O=C1CCCC2=C1C1(CCOCC1)N=C(Nc1nc3ccccc3o1)N2	nt	-20%	nt	nt	nt
COc1ccc(OC)c(/C=N/NC(=O)c2[nH]nc3c2CCc2ccccc2-3)c1	5%	13%	-2	-51*	-3%
CC(C)(C)OC(=O)Nc1ncnc2c1C(c1ccccc1)c1c(ccc3ccccc13)O2 (stereo not given)	nt	-1%	nt	nt	nt
N#Cc1nc(NCCCCO)nc(Nc2ccccc2)n1	nt	-1%	nt	nt	nt
CN=c1scc(-c2ccccc2F)n1/N=C/c1ccc(O)c(O)c1O	-18%	?	-29	-54*	?
CCOc1cccc(C(=O)NC(=S)Nc2ccc(Cl)cc2C(=O)O)c1	2%	1%	2	-60*	-2%
C/C(=C\C(=O)c1cccnc1)Nc1ccc(O)cc1	-13%	-3%	-61*	nt	i
O=C1NC(=Nc2ccccc2Cl)S/C1=C\c1cc([N+](=O)[O-])ccc1O	-15%	?	-7	-67*	-6%
Cc1ccc(C)c(NC(=O)CSc2nc(-c3ccccc3)c(C#N)c(=O)[nH]2)c1	nt	1%	-2	nt	2%
O=C(NCc1ccco1)c1cccc(Nc2nc3ccc(Br)cc3[nH]2)c1	-3%	0%	1	-1	i
CCN1CCCCC(NC(=O)Cc2ccccc2)C1=O (stereo not given)	nt	nt	-2	nt	nt
C=CCn1c(SCC(=O)Nc2ccccc2-c2ccccc2)nnc1-c1ccc(Cl)cc1	nt	nt	-3	nt	nt
NC1=NC(=O)C(=Cc2ccccc2)S1	nt	2%	-9	15	0%
SMILES	Tb PFK block	Pin1 inh	PI4K2A inh	PI5P4K alpha inh	PGK inhibitor
CCC(=O)NC(c1ccc(C)s1)c1cc(Cl)c2cccnc2c1O (stereo not given)	nt	4%	nt	nt	nt
O=C(Nc1cc(Sc2ccccn2)cc([N+](=O)[O-])c1)c1ccc([N+](=O)[O-])cc1	-3%	18%	-4	-75*	-1%
Cn1c2cc(C#N)sc2c2cnn(Cc3ccccc3F)c(=O)c21	nt	0%	nt	nt	nt
O=C(/C=C\c1ccco1)NC(=S)Nc1ccccc1O	2%	-1%	-4	-53*	-4%
COc1ccc(CN(Cc2ccccc2)S(=O)(=O)c2ccccc2)cc1COc1ccc(NC(C)=O)cc1	nt	3%	nt	nt	nt
CCc1ccc2[nH]c(=O)c(C3C(C#N)=C(N)Oc4c3ccc3cccnc43)cc2c1 (stereo not given)	-4%	?	-3	-51*	0%
O=C1CCC2=C1C(c1ccccc1Cl)N=C(Nc1nc3ccccc3o1)N2 (stereo not given)	nt	5%	nt	nt	nt
O=c1nc2s/c(=C\c3ccco3)c(=O)n2nc1Cc1ccc(F)cc1	?	nt	?	-56*	?
N#CC1=C(N)n2c(s/c(=C\c3ccco3)c2=O)=C(C#N)C1c1ccco1 (stereo not given)	0%	?	-17	-70*	?
CCN(CC)CC(=O)OCC(=O)[C@@]1(O)CC[C@H]2[C@@H]3CCC4=CC(=O)CC[C@]4(C)[C@H]3[C@@H](O)C[C@@]21C	nt	nt	1	nt	nt
O=C(CSc1n[nH]c(=O)[nH]c1=O)Nc1ccc2c(c1)C(=O)c1ccccc1C2=O	?	nt	-17	-59*	?
CCC(=O)OC1(C)C(=O)C=C2C=C(c3ccc(C#N)cc3)OC=C2C1=O (stereo not given)	nt	-20%	-5	-68*	-13%
Cc1c(C(=O)O)sc2nc(SCC(=O)Nc3ccc(S(=O)(=O)NCCCC(=O)O)cc3)[nH]c(=O)c12	6%	1%	-3	-70*	nt
COc1ccc2c(c1)cc(C(=O)N/N=C/c1c(O)c(C(=O)O)cc3ccccc13)n2C	-11%	?	-1	-66*	-9%
Cn1nnnc1Sc1ncnc2scc(-c3ccccc3C#N)c12	nt	6%	nt	nt	nt
Cc1c(-c2ccc(O)cc2)n(Cc2ccc(OCCN3CCCCCC3)cc2)c2ccc(O)cc12	nt	nt	-2	nt	nt
N=C1S/C(=C\c2cn[nH]c2-c2ccc(F)cc2)C(=O)N1c1ccccc1F	8%	2%	1	-70*	-6%
Cc1ccc(C(=O)Oc2ccc(C(O)CNC(C)(C)C)cc2OC(=O)c2ccc(C)cc2)cc1 (stereo not given)	nt	nt	2	nt	nt
COc1cc(-c2ccc3ncnc(NCc4cccs4)c3c2)cc(OC)c1OC	nt	31%	nt	nt	nt
COC(=O)c1ccccc1CSc1nsc(/C=C/N(C)C)c1C#N	-10%	?	2	-57*	-8%
CN(C)CCN1CCN(c2cccc(Cl)c2)C1=O	nt	nt	-2	nt	nt
Nc1c(/C=C2\C=Nc3ccccc32)c(=O)nc2sc(CC(=O)N3CCOCC3)nn12	20%	-4%	-2	-53*	8%
CCN(CC)S(=O)(=O)c1ccc(N=Nc2c(N)[nH]c(=O)[nH]c2=O)cc1	-1%	-4%	5	-67*	-10%
Cc1ccc(/C=C2\S/C(=N/S(=O)(=O)c3cccs3)NC2=O)cc1	0%	?	2	-59*	?
CC1=NOC(=O)/C1=C\c1ccc(-c2ccc(Br)cc2C(=O)O)o1	?	-6%	-9	-22	-7%
O=C(NC1CCCCC1)C(c1ccc(C(F)(F)F)cc1)n1c(=O)c(-c2ccco2)nc2ccccc21 (stereo not given)	nt	nt	-9	-75*	nt

Screening data from PubChem BioAssay.
